Legend:
Experiment in all cases: DAPPL (digital affinity profiling via proximity ligation, sequencing); 10 mM Tris-HCl pH 7.5, 50 mM NaCl, 1 mM DTT, 4% glycerol, room temperature, 30 min; GST-TFs on glutathione beads, 16-mer random dsDNA library, 0.1% formaldehyde crosslink after washing; high values mean tight binding
Settings in all cases: protein: recombinant; tags: N-terminal GST; dsDNA, one strand shown
[1] = target: T1, FLI1 (Homo sapiens, UniProt Q01543 1-452)
T1 sequence: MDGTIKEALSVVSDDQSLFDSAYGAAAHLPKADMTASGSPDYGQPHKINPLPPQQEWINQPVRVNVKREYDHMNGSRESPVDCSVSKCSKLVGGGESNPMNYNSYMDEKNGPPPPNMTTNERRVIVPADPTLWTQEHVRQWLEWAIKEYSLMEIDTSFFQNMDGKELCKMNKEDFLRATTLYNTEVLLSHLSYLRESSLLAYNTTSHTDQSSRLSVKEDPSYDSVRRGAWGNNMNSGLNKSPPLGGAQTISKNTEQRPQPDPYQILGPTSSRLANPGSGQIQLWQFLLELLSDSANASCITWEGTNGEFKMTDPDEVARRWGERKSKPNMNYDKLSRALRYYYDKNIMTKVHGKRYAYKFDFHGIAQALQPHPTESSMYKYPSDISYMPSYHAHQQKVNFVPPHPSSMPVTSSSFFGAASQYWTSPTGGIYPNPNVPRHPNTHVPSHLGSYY
Summary of the method: (§1)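 Human transcription factors fused to GST were expressed in yeast, captured on glutathione beads, given DNA barcodes and pooled with a GST-only negative control. Pools were incubated with 200 nmole of a 16-mer random double-stranded DNA library in Tris/NaCl/DTT/glycerol buffer at room temperature for 30 min. They were then washed, crosslinked with 0.1% formaldehyde, proximity-ligated (BsaI/T4 ligase, 1 h, 37 °C), PCR-amplified and sequenced on an Illumina NextSeq500. Binding signal is each 6-mer's read frequency for a factor divided by its frequency for the GST control.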

[2] = target: T2, ELK1 (Homo sapiens, UniProt P19419 1-428)
T2 sequence: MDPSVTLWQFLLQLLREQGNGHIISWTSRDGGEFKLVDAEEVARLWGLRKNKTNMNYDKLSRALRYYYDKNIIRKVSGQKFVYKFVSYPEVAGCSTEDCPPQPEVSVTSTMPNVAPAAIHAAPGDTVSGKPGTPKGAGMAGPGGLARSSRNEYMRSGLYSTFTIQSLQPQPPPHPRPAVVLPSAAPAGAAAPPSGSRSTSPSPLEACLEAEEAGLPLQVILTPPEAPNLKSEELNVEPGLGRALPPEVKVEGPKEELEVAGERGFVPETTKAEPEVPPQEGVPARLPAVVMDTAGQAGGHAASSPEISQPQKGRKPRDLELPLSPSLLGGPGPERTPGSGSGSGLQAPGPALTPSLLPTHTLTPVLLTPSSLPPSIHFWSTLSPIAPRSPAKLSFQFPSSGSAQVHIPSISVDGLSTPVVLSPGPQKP
Summary of the method: as §1

[3] = target: T3, GABPA (Homo sapiens, UniProt Q06546 1-454)
T3 sequence: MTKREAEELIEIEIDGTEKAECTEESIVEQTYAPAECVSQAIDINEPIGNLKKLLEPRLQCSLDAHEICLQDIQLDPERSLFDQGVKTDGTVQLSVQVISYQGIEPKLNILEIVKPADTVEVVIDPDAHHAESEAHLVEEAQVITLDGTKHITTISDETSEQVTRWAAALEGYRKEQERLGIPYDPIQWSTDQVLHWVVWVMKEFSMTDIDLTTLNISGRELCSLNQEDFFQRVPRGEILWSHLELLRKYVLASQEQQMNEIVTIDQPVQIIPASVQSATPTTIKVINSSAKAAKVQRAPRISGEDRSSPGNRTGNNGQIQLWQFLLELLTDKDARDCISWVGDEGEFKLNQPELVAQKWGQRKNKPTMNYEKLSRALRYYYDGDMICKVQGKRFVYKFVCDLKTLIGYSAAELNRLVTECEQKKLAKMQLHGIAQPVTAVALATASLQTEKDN
Summary of the method: as §1

[4] = target: T4, ERG (Homo sapiens, UniProt P11308 1-479)
T4 sequence: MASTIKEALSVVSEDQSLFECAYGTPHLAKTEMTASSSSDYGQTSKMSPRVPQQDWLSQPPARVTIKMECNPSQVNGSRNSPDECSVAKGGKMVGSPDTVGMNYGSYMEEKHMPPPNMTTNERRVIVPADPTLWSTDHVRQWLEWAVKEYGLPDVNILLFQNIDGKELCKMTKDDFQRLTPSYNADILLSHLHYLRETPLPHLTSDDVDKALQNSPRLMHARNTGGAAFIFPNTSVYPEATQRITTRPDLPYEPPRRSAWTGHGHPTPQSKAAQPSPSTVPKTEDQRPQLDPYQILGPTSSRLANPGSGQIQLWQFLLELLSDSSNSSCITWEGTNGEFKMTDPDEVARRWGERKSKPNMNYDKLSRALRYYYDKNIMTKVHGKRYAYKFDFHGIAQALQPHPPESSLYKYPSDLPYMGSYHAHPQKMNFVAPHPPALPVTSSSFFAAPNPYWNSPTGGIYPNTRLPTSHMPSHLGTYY
Summary of the method: as §1

[5] = target: ELF1 (Homo sapiens, UniProt P32519 1-619)
Summary of the method: as §1

[6] = target: T5, EHF (Homo sapiens, UniProt Q9NZC4 1-300)
T5 sequence: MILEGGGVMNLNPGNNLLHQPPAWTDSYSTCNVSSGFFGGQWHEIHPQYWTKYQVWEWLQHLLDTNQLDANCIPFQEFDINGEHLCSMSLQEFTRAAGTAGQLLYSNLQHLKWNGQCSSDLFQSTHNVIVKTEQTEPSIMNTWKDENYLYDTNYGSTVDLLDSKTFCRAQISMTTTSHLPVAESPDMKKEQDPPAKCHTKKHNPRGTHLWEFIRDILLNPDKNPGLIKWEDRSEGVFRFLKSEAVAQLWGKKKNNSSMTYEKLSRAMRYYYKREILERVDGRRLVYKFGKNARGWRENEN
Summary of the method: as §1

[7] = target: SPI1 (Homo sapiens, UniProt P17947 1-270)
Summary of the method: as §1

[8] = target: SPIB (Homo sapiens, UniProt Q01892 1-262)
Summary of the method: as §1

[9] = target: T6, ELK3 (Homo sapiens, UniProt P41970 1-407)
T6 sequence: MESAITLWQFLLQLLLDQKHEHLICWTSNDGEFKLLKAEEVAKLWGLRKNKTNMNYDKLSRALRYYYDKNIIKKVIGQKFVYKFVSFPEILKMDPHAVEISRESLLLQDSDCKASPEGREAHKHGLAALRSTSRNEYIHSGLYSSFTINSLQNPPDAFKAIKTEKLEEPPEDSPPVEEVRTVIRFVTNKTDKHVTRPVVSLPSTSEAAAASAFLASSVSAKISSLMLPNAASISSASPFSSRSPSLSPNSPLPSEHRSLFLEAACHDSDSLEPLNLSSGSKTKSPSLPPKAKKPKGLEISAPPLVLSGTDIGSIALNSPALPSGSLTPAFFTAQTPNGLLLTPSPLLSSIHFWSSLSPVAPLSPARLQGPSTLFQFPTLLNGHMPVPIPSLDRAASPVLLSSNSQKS
Summary of the method: as §1

[10] = target: T7, FEV (Homo sapiens, UniProt Q99581 1-238)
T7 sequence: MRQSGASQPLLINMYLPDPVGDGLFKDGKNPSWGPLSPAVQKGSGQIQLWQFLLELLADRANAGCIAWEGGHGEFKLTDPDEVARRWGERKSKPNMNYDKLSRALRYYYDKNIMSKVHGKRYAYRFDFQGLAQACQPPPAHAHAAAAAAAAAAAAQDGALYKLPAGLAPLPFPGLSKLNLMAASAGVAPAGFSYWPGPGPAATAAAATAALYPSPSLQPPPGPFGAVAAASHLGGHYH
Summary of the method: as §1

[11] = target: ETV5 (Homo sapiens, UniProt P41161 1-510)
Summary of the method: as §1

[12] = target: T8, SPIC (Homo sapiens, UniProt Q8N5J4 1-248)
T8 sequence: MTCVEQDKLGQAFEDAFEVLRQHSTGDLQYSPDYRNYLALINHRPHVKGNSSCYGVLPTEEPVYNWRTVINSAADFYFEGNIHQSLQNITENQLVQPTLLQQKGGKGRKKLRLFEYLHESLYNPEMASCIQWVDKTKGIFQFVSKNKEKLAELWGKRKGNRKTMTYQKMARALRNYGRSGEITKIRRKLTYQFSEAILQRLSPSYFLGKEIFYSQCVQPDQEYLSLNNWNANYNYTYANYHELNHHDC
Summary of the method: as §1

[13] = target: ELF4 (Homo sapiens, UniProt Q99607 1-663)
Summary of the method: as §1

[14] = target: T9, ELK4 (Homo sapiens, UniProt P28324-2 1-405)
T9 sequence: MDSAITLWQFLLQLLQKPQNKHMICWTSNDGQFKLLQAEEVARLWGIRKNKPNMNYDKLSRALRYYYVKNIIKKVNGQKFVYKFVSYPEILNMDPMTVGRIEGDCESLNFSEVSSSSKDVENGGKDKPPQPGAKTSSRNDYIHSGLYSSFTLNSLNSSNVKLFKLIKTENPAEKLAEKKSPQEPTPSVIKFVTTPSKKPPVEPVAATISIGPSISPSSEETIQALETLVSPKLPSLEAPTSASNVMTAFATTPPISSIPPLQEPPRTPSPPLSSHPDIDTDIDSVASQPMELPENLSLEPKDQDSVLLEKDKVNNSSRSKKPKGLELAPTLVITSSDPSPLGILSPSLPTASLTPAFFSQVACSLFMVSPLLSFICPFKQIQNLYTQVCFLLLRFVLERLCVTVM
Summary of the method: as §1

[15] = target: T10, ETV2 (Homo sapiens, UniProt O00321 1-342)
T10 sequence: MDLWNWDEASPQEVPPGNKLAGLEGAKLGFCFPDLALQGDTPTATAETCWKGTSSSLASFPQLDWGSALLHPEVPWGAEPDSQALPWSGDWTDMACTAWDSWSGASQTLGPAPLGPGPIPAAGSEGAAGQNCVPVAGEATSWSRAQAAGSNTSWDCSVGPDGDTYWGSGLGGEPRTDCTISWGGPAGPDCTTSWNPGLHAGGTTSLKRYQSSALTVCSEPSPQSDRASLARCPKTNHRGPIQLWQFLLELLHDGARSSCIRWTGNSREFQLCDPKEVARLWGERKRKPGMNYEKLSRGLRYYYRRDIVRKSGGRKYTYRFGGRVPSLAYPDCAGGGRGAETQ
Summary of the method: as §1

[16] = target: T11, ELF3 (Homo sapiens, UniProt P78545 1-371)
T11 sequence: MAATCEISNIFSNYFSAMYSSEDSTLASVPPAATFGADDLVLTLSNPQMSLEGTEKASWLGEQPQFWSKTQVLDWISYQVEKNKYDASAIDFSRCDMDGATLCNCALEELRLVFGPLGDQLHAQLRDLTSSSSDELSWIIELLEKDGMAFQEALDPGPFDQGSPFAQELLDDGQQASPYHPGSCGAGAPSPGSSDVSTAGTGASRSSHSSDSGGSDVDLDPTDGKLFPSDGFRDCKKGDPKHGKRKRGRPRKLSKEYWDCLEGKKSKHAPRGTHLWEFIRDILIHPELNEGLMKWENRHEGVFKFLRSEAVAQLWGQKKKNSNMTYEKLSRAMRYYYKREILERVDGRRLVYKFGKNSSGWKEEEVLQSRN
Summary of the method: as §1

[17] = target: ETV1 (Homo sapiens, UniProt P50549 1-477)
Summary of the method: as §1

Sequence of ELF4 (Q99607 whole entry): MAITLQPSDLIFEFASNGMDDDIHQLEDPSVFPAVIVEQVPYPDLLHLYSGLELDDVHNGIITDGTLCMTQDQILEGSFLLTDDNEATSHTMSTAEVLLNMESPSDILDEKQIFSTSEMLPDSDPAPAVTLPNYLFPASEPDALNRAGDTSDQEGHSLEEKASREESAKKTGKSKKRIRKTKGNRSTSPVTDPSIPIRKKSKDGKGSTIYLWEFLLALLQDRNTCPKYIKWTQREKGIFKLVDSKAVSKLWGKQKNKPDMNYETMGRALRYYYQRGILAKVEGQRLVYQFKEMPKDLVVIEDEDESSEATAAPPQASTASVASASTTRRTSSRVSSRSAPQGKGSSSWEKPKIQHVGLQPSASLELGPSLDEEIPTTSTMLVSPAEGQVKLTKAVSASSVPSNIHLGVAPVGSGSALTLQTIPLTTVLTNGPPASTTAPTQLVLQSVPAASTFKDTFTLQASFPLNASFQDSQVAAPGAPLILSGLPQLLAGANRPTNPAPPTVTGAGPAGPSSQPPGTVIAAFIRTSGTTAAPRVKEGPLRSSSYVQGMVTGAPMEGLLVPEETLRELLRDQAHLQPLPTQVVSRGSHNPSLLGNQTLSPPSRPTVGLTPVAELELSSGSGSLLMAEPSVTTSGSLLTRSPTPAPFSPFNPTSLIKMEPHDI
Sequence of ELF1 (P32519 whole entry): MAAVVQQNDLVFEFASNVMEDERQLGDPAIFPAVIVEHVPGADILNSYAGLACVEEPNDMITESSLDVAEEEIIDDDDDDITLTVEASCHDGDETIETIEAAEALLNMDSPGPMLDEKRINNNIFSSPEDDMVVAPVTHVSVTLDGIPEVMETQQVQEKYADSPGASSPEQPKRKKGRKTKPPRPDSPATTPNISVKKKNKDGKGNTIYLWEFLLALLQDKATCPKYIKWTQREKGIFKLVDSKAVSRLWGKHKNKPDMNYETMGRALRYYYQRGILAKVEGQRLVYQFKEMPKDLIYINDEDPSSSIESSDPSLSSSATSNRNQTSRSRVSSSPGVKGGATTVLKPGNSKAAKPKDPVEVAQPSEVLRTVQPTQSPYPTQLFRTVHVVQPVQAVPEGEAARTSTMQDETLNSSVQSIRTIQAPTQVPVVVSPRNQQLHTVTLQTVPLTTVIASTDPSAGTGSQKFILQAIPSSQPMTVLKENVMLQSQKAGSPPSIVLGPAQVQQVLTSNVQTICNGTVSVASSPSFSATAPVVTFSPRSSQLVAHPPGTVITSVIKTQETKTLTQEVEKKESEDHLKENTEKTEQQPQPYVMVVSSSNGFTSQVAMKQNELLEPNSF
Sequence of SPIB (Q01892 whole entry): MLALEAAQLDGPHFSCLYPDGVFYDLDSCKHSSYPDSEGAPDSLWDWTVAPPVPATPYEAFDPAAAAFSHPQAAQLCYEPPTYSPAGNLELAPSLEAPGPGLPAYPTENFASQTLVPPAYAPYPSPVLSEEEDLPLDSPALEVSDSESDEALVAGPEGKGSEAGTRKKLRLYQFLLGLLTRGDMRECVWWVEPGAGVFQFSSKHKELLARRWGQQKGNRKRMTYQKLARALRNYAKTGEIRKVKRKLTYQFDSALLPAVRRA
Sequence of ETV1 (P50549 whole entry): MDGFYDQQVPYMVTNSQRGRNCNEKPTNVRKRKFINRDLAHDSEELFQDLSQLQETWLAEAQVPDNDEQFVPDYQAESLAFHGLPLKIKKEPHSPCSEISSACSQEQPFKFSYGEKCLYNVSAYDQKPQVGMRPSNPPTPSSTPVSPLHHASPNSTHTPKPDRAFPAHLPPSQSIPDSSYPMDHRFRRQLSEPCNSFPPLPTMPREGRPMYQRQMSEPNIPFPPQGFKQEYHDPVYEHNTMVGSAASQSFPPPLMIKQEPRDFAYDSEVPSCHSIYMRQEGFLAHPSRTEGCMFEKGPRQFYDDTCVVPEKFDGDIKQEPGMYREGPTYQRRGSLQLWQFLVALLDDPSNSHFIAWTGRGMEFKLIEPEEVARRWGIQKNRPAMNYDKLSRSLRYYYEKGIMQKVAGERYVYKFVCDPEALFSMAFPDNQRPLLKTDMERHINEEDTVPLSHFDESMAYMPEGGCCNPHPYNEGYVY
Sequence of ETV5 (P41161 whole entry): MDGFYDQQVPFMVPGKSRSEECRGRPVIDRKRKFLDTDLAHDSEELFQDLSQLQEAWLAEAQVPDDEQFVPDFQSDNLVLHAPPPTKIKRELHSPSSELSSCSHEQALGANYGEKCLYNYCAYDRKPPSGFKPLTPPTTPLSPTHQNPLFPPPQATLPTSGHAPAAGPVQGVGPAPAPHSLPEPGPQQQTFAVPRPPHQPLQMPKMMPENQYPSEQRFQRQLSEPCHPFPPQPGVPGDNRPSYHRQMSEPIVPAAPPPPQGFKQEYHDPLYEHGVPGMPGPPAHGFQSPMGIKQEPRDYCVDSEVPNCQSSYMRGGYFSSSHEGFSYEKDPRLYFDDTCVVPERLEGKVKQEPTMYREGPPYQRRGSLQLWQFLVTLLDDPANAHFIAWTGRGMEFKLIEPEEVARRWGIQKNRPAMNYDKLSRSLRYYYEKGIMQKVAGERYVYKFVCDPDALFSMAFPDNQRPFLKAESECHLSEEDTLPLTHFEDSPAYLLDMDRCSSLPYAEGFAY

## TGCACA
[1]
  binding signal: 1.18 fold enrichment (6-mer frequency, TF over GST control)
[2]
  binding signal: 1.18 fold enrichment (6-mer frequency, TF over GST control)
[3]
  binding signal: 1.03 fold enrichment (6-mer frequency, TF over GST control)
[4]
  binding signal: 1.09 fold enrichment (6-mer frequency, TF over GST control)
[5]
  binding signal: 1.1 fold enrichment (6-mer frequency, TF over GST control)
[6]
  binding signal: 1.02 fold enrichment (6-mer frequency, TF over GST control)
[7]
  binding signal: 1.05 fold enrichment (6-mer frequency, TF over GST control)
[8]
  binding signal: 1.13 fold enrichment (6-mer frequency, TF over GST control)
[9]
  binding signal: 1.2 fold enrichment (6-mer frequency, TF over GST control)
[10]
  binding signal: 1.14 fold enrichment (6-mer frequency, TF over GST control)
[11]
  binding signal: 1.13 fold enrichment (6-mer frequency, TF over GST control)
[12]
  binding signal: 1.15 fold enrichment (6-mer frequency, TF over GST control)
[13]
  binding signal: 1.12 fold enrichment (6-mer frequency, TF over GST control)
[14]
  binding signal: 1.11 fold enrichment (6-mer frequency, TF over GST control)
[15]
  binding signal: 1.15 fold enrichment (6-mer frequency, TF over GST control)
[16]
  binding signal: 1.26 fold enrichment (6-mer frequency, TF over GST control)
[17]
  binding signal: 1.09 fold enrichment (6-mer frequency, TF over GST control)

## CCCCGG
[1]
  binding signal: 1.19 fold enrichment (6-mer frequency, TF over GST control)
[2]
  binding signal: 1.18 fold enrichment (6-mer frequency, TF over GST control)
[3]
  binding signal: 1.15 fold enrichment (6-mer frequency, TF over GST control)
[4]
  binding signal: 1.3 fold enrichment (6-mer frequency, TF over GST control)
[5]
  binding signal: 1.22 fold enrichment (6-mer frequency, TF over GST control)
[6]
  binding signal: 1.24 fold enrichment (6-mer frequency, TF over GST control)
[7]
  binding signal: 1.16 fold enrichment (6-mer frequency, TF over GST control)
[8]
  binding signal: 1.27 fold enrichment (6-mer frequency, TF over GST control)
[9]
  binding signal: 1.2 fold enrichment (6-mer frequency, TF over GST control)
[10]
  binding signal: 1.38 fold enrichment (6-mer frequency, TF over GST control)
[11]
  binding signal: 1.27 fold enrichment (6-mer frequency, TF over GST control)
[12]
  binding signal: 1.07 fold enrichment (6-mer frequency, TF over GST control)
[13]
  binding signal: 1.2 fold enrichment (6-mer frequency, TF over GST control)
[14]
  binding signal: 1.31 fold enrichment (6-mer frequency, TF over GST control)
[15]
  binding signal: 1.24 fold enrichment (6-mer frequency, TF over GST control)
[16]
  binding signal: 1.09 fold enrichment (6-mer frequency, TF over GST control)
[17]
  binding signal: 1.29 fold enrichment (6-mer frequency, TF over GST control)
